# Laboratory results taken from article PMC10812921, “Transcriptional Coactivator BOB1 (OBF1, OCA-B) Modulates the Specificity of DNA Recognition by the POU-Domain Factors OCT1 and OCT2 in a Monomeric Configuration”.
# How the values were obtained:
# POU1 (OCT1 POU domain) = POU1 (OCT1 POU domain) (human, UniProt P14859 260-458); assay: EMSA-SELEX-seq; no BOB1; 20 mM Tris-HCl pH 7.6, 140 mM NaCl, 10% glycerol, 0.5 mM EDTA, 0.05% Triton X-100, 0.1 mg/mL BSA, 0.1 mg/mL poly(dI-dC), 5 mM DTT, room temperature, 20 min; high values mean tight binding; details: protein: recombinant; dsDNA, one strand shown
# In short: (§1)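 Binding preference is reported as the percentage of sequenced 8-mers that match a motif pattern. Tagged POU-domain proteins were made in E. coli BL21, purified under denaturing conditions and renatured. A 30 ng portion was combined with 300 ng of a PCR-amplified double-stranded random 35-nt library, with or without 28 ng coactivator protein, in 20 μL Tris–HCl pH 7.6 binding buffer for 20 min at RT. Complex bands were excised from native 6% PAGE, eluted and PCR-amplified over four rounds before Illumina sequencing.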
# POU2 (OCT2 POU domain) = biological target: T1, POU2 (OCT2 POU domain) (human, UniProt P09086 175-386); assay: as above; details: protein: recombinant; dsDNA, one strand shown
# T1 sequence: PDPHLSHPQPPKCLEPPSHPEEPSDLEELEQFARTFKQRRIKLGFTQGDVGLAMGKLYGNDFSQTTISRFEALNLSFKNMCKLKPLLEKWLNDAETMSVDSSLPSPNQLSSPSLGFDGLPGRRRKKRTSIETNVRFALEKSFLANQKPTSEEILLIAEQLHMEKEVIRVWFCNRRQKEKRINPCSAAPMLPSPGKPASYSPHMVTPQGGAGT
# In short: as §1
# [1] = biological target: POU1 (OCT1 POU domain);BOB1 (OBF1, OCA-B) (human;human, UniProt P14859;Q16633 260-458;1-256, |); assay: EMSA-SELEX-seq; with BOB1 (ternary complex band); 20 mM Tris-HCl pH 7.6, 140 mM NaCl, 10% glycerol, 0.5 mM EDTA, 0.05% Triton X-100, 0.1 mg/mL BSA, 0.1 mg/mL poly(dI-dC), 5 mM DTT, room temperature, 20 min; high values mean tight binding; details: protein: recombinant;recombinant; copies: 1;1; dsDNA, one strand shown
# In short: as §1
# [2] = biological target: T2, POU2 (OCT2 POU domain);BOB1 (OBF1, OCA-B) (human;human, UniProt P09086;Q16633 175-386;1-256, |); assay: as above; details: protein: recombinant;recombinant; copies: 1;1; dsDNA, one strand shown
# T2 sequence 1: T1 sequence
# T2 sequence 2: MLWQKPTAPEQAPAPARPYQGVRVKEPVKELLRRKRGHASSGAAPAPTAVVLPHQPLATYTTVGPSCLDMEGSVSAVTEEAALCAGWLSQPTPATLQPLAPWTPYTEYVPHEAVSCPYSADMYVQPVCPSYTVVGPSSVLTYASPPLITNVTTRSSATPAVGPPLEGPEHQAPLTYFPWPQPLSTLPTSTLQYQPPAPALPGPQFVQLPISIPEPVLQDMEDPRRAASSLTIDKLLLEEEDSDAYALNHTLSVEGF
# In short: as §1
# Sequence of POU1 (OCT1 POU domain) (P14859 260-458): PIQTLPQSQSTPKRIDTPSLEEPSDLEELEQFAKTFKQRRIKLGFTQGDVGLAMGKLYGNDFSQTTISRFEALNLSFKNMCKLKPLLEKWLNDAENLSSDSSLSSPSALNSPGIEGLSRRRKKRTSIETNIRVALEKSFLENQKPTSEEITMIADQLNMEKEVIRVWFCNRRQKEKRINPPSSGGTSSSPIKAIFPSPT
sequence,measurement,setting,value
ATTTCAAT,binding signal,POU1 (OCT1 POU domain),0.238 % of ANNNNAAN 8-mers
same,binding signal,POU2 (OCT2 POU domain),0.268 % of ANNNNAAN 8-mers
same,binding signal,[1],0.174 % of ANNNNAAN 8-mers
same,binding signal,[2],0.142 % of ANNNNAAN 8-mers
ATTCAAAA,binding signal,POU1 (OCT1 POU domain),0.365 % of ANNNNAAN 8-mers
same,binding signal,POU2 (OCT2 POU domain),0.277 % of ANNNNAAN 8-mers
same,binding signal,[1],0.427 % of ANNNNAAN 8-mers
same,binding signal,[2],0.278 % of ANNNNAAN 8-mers
AATAGAAA,binding signal,POU1 (OCT1 POU domain),0.0759 % of ANNNNAAN 8-mers
same,binding signal,POU2 (OCT2 POU domain),0.0972 % of ANNNNAAN 8-mers
same,binding signal,[1],0.0858 % of ANNNNAAN 8-mers
same,binding signal,[2],0.071 % of ANNNNAAN 8-mers
ACTACAAC,binding signal,POU1 (OCT1 POU domain),0.0122 % of ANNNNAAN 8-mers
same,binding signal,POU2 (OCT2 POU domain),0.0196 % of ANNNNAAN 8-mers
same,binding signal,[1],0.0164 % of ANNNNAAN 8-mers
same,binding signal,[2],0.0173 % of ANNNNAAN 8-mers
ATTACAAA,binding signal,POU1 (OCT1 POU domain),0.0919 % of ANNNNAAN 8-mers
same,binding signal,POU2 (OCT2 POU domain),0.0955 % of ANNNNAAN 8-mers
same,binding signal,[1],0.08 % of ANNNNAAN 8-mers
same,binding signal,[2],0.0685 % of ANNNNAAN 8-mers
AAATAAAA,binding signal,POU1 (OCT1 POU domain),0.177 % of ANNNNAAN 8-mers
same,binding signal,POU2 (OCT2 POU domain),0.177 % of ANNNNAAN 8-mers
same,binding signal,[1],0.199 % of ANNNNAAN 8-mers
same,binding signal,[2],0.171 % of ANNNNAAN 8-mers
AGCCCAAG,binding signal,POU1 (OCT1 POU domain),0.0111 % of ANNNNAAN 8-mers
same,binding signal,[1],0.0129 % of ANNNNAAN 8-mers
same,binding signal,[2],0.0124 % of ANNNNAAN 8-mers
AGAACAAT,binding signal,POU1 (OCT1 POU domain),0.0378 % of ANNNNAAN 8-mers
same,binding signal,POU2 (OCT2 POU domain),0.0414 % of ANNNNAAN 8-mers
same,binding signal,[1],0.0293 % of ANNNNAAN 8-mers
same,binding signal,[2],0.038 % of ANNNNAAN 8-mers
ATGCGAAG,binding signal,POU1 (OCT1 POU domain),0.0538 % of ANNNNAAN 8-mers
same,binding signal,POU2 (OCT2 POU domain),0.0604 % of ANNNNAAN 8-mers
same,binding signal,[1],0.0523 % of ANNNNAAN 8-mers
same,binding signal,[2],0.057 % of ANNNNAAN 8-mers
AAAACAAG,binding signal,POU1 (OCT1 POU domain),0.0641 % of ANNNNAAN 8-mers
same,binding signal,POU2 (OCT2 POU domain),0.0432 % of ANNNNAAN 8-mers
same,binding signal,[1],0.087 % of ANNNNAAN 8-mers
same,binding signal,[2],0.0751 % of ANNNNAAN 8-mers
ACAAGAAC,binding signal,POU1 (OCT1 POU domain),0.0214 % of ANNNNAAN 8-mers
same,binding signal,POU2 (OCT2 POU domain),0.0201 % of ANNNNAAN 8-mers
same,binding signal,[1],0.0144 % of ANNNNAAN 8-mers
same,binding signal,[2],0.0297 % of ANNNNAAN 8-mers
ACAGGAAT,binding signal,POU1 (OCT1 POU domain),0.0622 % of ANNNNAAN 8-mers
same,binding signal,POU2 (OCT2 POU domain),0.0685 % of ANNNNAAN 8-mers
same,binding signal,[1],0.0476 % of ANNNNAAN 8-mers
same,binding signal,[2],0.0702 % of ANNNNAAN 8-mers
ATTTTAAA,binding signal,POU1 (OCT1 POU domain),0.198 % of ANNNNAAN 8-mers
same,binding signal,POU2 (OCT2 POU domain),0.204 % of ANNNNAAN 8-mers
same,binding signal,[1],0.126 % of ANNNNAAN 8-mers
same,binding signal,[2],0.103 % of ANNNNAAN 8-mers
AACCTAAG,binding signal,POU1 (OCT1 POU domain),0.0256 % of ANNNNAAN 8-mers
same,binding signal,POU2 (OCT2 POU domain),0.0213 % of ANNNNAAN 8-mers
same,binding signal,[1],0.018 % of ANNNNAAN 8-mers
same,binding signal,[2],0.0173 % of ANNNNAAN 8-mers
AACTCAAT,binding signal,POU1 (OCT1 POU domain),0.0378 % of ANNNNAAN 8-mers
same,binding signal,POU2 (OCT2 POU domain),0.0437 % of ANNNNAAN 8-mers
same,binding signal,[1],0.0289 % of ANNNNAAN 8-mers
same,binding signal,[2],0.0314 % of ANNNNAAN 8-mers
AGTGTAAT,binding signal,POU1 (OCT1 POU domain),0.085 % of ANNNNAAN 8-mers
same,binding signal,POU2 (OCT2 POU domain),0.104 % of ANNNNAAN 8-mers
same,binding signal,[1],0.0679 % of ANNNNAAN 8-mers
same,binding signal,[2],0.0867 % of ANNNNAAN 8-mers
AGTTCAAA,binding signal,POU1 (OCT1 POU domain),0.0355 % of ANNNNAAN 8-mers
same,binding signal,POU2 (OCT2 POU domain),0.0357 % of ANNNNAAN 8-mers
same,binding signal,[1],0.0386 % of ANNNNAAN 8-mers
same,binding signal,[2],0.0421 % of ANNNNAAN 8-mers
ATACCAAC,binding signal,POU1 (OCT1 POU domain),0.0244 % of ANNNNAAN 8-mers
same,binding signal,POU2 (OCT2 POU domain),0.0276 % of ANNNNAAN 8-mers
same,binding signal,[1],0.0242 % of ANNNNAAN 8-mers
same,binding signal,[2],0.0215 % of ANNNNAAN 8-mers
ACCGTAAC,binding signal,POU1 (OCT1 POU domain),0.0118 % of ANNNNAAN 8-mers
same,binding signal,POU2 (OCT2 POU domain),0.019 % of ANNNNAAN 8-mers
same,binding signal,[1],0.018 % of ANNNNAAN 8-mers
same,binding signal,[2],0.0272 % of ANNNNAAN 8-mers
AGATAAAG,binding signal,POU1 (OCT1 POU domain),0.0439 % of ANNNNAAN 8-mers
same,binding signal,POU2 (OCT2 POU domain),0.0495 % of ANNNNAAN 8-mers
same,binding signal,[1],0.0359 % of ANNNNAAN 8-mers
same,binding signal,[2],0.0281 % of ANNNNAAN 8-mers
ATCGGAAC,binding signal,POU1 (OCT1 POU domain),0.0175 % of ANNNNAAN 8-mers
same,binding signal,POU2 (OCT2 POU domain),0.0242 % of ANNNNAAN 8-mers
same,binding signal,[1],0.023 % of ANNNNAAN 8-mers
same,binding signal,[2],0.0231 % of ANNNNAAN 8-mers
AGGTGAAA,binding signal,POU1 (OCT1 POU domain),0.0587 % of ANNNNAAN 8-mers
same,binding signal,POU2 (OCT2 POU domain),0.0466 % of ANNNNAAN 8-mers
same,binding signal,[1],0.0601 % of ANNNNAAN 8-mers
same,binding signal,[2],0.0471 % of ANNNNAAN 8-mers
AATCCAAG,binding signal,POU1 (OCT1 POU domain),0.0324 % of ANNNNAAN 8-mers
same,binding signal,POU2 (OCT2 POU domain),0.0339 % of ANNNNAAN 8-mers
same,binding signal,[1],0.0425 % of ANNNNAAN 8-mers
same,binding signal,[2],0.0371 % of ANNNNAAN 8-mers
ATCAGAAG,binding signal,POU1 (OCT1 POU domain),0.0271 % of ANNNNAAN 8-mers
same,binding signal,POU2 (OCT2 POU domain),0.0363 % of ANNNNAAN 8-mers
same,binding signal,[1],0.0359 % of ANNNNAAN 8-mers
same,binding signal,[2],0.033 % of ANNNNAAN 8-mers
AAACAAAG,binding signal,POU1 (OCT1 POU domain),0.114 % of ANNNNAAN 8-mers
same,binding signal,POU2 (OCT2 POU domain),0.0742 % of ANNNNAAN 8-mers
same,binding signal,[1],0.165 % of ANNNNAAN 8-mers
same,binding signal,[2],0.0892 % of ANNNNAAN 8-mers
ATAACAAG,binding signal,POU1 (OCT1 POU domain),0.0458 % of ANNNNAAN 8-mers
same,binding signal,POU2 (OCT2 POU domain),0.0621 % of ANNNNAAN 8-mers
same,binding signal,[1],0.0355 % of ANNNNAAN 8-mers
same,binding signal,[2],0.0462 % of ANNNNAAN 8-mers
AACGTAAA,binding signal,POU1 (OCT1 POU domain),0.0816 % of ANNNNAAN 8-mers
same,binding signal,POU2 (OCT2 POU domain),0.0639 % of ANNNNAAN 8-mers
same,binding signal,[1],0.0843 % of ANNNNAAN 8-mers
same,binding signal,[2],0.0578 % of ANNNNAAN 8-mers
AACCAAAT,binding signal,POU1 (OCT1 POU domain),0.166 % of ANNNNAAN 8-mers
same,binding signal,POU2 (OCT2 POU domain),0.121 % of ANNNNAAN 8-mers
same,binding signal,[1],0.257 % of ANNNNAAN 8-mers
same,binding signal,[2],0.18 % of ANNNNAAN 8-mers
AATGAAAT,binding signal,POU1 (OCT1 POU domain),0.139 % of ANNNNAAN 8-mers
same,binding signal,POU2 (OCT2 POU domain),0.157 % of ANNNNAAN 8-mers
same,binding signal,[1],0.14 % of ANNNNAAN 8-mers
same,binding signal,[2],0.121 % of ANNNNAAN 8-mers
ACACGAAA,binding signal,POU1 (OCT1 POU domain),0.0332 % of ANNNNAAN 8-mers
same,binding signal,POU2 (OCT2 POU domain),0.027 % of ANNNNAAN 8-mers
same,binding signal,[1],0.0386 % of ANNNNAAN 8-mers
same,binding signal,[2],0.0215 % of ANNNNAAN 8-mers
